Results as given in the supplement of paper PMC11732987, “Enantioselective OTUD7B fragment discovery through chemoproteomics screening and high-throughput optimisation” (Communications Chemistry, 2025).

Assays:
Experiment in all cases: log2 ratio of Biotin-Ahx-Ub-VS probe labelling (fragment/DMSO); higher = less target engagement (more negative = stronger competition), active = hit call of the paper (q ≤ 0.05, log2 ratio ≤ -1)
Settings in all cases: compound concentration: 200 uM; treatment time: 3 h
USP42 = target: T1, USP42 (UniProt Q9H9J4)
T1 sequence (whole entry): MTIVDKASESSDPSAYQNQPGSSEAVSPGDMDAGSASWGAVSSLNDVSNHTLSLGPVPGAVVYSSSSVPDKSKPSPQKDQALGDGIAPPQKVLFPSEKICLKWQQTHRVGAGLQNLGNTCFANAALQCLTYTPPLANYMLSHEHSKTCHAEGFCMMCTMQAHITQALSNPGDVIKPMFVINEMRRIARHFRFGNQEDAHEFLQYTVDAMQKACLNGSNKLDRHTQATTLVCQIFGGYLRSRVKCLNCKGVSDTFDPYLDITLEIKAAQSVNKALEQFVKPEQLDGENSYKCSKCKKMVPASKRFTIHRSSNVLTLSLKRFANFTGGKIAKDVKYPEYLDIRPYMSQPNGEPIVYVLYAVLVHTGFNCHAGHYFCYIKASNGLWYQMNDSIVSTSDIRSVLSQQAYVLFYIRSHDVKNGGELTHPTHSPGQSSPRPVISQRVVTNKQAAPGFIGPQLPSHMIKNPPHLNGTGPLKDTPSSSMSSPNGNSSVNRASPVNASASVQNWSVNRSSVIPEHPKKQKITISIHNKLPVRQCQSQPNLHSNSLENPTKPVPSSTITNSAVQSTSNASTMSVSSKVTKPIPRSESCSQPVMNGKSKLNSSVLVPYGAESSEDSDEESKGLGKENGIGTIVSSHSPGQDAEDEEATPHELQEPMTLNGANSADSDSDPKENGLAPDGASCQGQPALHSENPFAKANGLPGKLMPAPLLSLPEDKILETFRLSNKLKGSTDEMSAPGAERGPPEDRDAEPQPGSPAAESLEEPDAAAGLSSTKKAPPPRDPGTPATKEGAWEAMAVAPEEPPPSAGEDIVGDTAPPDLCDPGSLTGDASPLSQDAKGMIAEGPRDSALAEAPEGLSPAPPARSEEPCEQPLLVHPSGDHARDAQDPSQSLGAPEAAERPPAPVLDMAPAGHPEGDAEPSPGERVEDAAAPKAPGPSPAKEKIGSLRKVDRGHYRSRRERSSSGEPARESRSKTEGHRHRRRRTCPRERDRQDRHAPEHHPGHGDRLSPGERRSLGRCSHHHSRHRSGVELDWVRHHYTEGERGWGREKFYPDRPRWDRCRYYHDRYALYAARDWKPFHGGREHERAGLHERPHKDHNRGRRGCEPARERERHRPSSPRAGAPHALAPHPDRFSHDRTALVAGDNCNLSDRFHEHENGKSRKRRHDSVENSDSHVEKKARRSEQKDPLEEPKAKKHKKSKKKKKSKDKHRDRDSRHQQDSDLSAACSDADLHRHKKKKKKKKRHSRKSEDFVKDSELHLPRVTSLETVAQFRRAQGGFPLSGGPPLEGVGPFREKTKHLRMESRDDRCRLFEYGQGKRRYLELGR
Method in brief: (§1)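 Labelled DUBs from HEK293T lysate were NeutrAvidin-enriched, digested with LysC and trypsin, and run by diaPASEF LC-MS/MS. Before that, each 495 µg sample in Tris/CHAPS/IGEPAL buffer with protease inhibitors was treated in triplicate with fragment at 200 µM or vehicle for 3 h, then with Biotin-Ahx-Ub-VS at 0.5 µM final for 1 h. Values are average log2 ratios of fragment over vehicle by unpaired t-test, based on global-median-normalised Spectronaut label-free quantities from proteins with ≥2 unique peptides.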

USP46 = USP46 (UniProt P62068)
Method in brief: as §1

USP47 = target: T2, USP47 (UniProt Q96K76)
T2 sequence (whole entry): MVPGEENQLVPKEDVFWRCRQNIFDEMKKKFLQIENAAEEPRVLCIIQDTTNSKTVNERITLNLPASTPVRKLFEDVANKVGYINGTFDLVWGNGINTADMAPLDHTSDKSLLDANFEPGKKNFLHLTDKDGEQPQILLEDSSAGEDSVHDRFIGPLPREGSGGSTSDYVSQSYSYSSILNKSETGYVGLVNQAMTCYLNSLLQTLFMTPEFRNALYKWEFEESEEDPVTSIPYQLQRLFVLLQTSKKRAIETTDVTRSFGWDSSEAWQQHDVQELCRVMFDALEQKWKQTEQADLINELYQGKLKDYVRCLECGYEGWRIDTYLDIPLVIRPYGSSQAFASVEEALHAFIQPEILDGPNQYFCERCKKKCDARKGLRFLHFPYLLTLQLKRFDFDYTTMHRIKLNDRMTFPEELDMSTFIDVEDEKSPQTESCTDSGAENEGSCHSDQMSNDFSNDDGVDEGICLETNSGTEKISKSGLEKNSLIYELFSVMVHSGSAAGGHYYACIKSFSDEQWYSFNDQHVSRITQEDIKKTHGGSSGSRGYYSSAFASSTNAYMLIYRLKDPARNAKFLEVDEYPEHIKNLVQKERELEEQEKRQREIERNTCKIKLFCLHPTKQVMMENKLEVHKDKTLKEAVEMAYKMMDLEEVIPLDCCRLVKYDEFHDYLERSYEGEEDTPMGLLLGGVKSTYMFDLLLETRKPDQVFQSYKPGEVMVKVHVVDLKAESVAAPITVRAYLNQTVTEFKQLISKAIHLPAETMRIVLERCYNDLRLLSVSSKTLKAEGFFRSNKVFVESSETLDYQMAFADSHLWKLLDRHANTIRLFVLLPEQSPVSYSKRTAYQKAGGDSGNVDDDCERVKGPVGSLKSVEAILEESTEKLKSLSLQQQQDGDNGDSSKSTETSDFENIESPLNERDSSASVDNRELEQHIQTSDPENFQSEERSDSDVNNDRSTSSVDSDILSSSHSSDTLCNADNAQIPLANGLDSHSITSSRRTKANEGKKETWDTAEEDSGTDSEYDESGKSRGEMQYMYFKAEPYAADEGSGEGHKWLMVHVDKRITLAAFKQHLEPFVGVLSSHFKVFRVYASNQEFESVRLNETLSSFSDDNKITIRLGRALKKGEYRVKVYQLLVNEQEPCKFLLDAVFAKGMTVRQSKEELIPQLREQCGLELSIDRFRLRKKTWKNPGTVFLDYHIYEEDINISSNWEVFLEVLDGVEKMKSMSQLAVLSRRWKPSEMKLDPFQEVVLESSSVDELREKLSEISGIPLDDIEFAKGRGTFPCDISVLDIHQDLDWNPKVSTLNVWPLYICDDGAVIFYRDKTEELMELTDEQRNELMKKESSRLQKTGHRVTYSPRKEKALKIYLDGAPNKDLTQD
Method in brief: as §1

USP48 = target: T3, USP48 (UniProt Q86UV5)
T3 sequence (whole entry): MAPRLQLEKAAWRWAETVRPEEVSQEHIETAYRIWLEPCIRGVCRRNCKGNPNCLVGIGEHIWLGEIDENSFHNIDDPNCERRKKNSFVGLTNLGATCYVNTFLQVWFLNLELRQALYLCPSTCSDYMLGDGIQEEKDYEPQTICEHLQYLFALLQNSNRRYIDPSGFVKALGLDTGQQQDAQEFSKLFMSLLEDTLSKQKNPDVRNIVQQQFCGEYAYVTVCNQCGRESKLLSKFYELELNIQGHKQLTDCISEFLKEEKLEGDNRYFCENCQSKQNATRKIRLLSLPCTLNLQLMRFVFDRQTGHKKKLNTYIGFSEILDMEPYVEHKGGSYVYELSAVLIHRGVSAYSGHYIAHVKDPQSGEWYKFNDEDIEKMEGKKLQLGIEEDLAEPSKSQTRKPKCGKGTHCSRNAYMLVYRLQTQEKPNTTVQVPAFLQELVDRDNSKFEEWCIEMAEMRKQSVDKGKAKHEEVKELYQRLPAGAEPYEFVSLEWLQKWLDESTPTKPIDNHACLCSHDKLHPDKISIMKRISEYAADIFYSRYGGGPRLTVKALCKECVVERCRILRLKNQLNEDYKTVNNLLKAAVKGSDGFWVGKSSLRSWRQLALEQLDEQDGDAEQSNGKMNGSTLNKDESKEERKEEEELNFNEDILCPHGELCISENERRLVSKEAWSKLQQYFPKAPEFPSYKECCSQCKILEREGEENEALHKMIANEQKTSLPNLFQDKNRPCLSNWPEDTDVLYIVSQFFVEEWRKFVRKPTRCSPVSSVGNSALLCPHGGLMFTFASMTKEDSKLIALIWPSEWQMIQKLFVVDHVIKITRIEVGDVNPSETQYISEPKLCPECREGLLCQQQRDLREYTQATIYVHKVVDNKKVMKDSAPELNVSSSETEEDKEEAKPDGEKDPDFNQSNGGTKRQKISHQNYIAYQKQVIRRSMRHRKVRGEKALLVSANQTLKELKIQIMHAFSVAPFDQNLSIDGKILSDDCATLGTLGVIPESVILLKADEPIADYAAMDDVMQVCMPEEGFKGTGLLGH
Method in brief: as §1

USP5 = target: T4, USP5 (UniProt P45974)
T4 sequence (whole entry): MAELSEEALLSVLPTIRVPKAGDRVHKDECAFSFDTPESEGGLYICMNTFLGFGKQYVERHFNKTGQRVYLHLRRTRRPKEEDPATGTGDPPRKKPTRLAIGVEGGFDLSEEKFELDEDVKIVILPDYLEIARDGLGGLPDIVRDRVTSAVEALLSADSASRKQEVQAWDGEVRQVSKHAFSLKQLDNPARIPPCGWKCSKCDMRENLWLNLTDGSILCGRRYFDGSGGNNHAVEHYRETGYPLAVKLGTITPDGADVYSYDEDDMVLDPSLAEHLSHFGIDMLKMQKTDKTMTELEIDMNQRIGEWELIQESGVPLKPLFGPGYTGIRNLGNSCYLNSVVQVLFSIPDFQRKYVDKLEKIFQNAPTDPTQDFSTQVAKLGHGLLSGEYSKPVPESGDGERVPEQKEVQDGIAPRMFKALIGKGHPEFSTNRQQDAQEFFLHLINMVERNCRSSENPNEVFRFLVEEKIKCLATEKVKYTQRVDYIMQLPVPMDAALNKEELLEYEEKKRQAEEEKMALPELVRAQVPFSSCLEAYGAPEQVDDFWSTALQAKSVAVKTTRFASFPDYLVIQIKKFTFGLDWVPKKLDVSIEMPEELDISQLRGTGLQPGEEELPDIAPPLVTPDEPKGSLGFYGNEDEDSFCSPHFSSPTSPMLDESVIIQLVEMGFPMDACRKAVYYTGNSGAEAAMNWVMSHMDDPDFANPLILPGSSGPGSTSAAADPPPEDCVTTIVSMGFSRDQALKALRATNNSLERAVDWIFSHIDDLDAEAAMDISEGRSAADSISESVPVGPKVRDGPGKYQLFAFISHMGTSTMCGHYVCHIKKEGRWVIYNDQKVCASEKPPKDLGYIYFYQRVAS
Method in brief: as §1

USP54 = USP54 (UniProt Q70EL1)
Method in brief: as §1

USP7 = USP7 (UniProt Q93009)
Method in brief: as §1

USP8 = target: T5, USP8 (UniProt P40818)
T5 sequence (whole entry): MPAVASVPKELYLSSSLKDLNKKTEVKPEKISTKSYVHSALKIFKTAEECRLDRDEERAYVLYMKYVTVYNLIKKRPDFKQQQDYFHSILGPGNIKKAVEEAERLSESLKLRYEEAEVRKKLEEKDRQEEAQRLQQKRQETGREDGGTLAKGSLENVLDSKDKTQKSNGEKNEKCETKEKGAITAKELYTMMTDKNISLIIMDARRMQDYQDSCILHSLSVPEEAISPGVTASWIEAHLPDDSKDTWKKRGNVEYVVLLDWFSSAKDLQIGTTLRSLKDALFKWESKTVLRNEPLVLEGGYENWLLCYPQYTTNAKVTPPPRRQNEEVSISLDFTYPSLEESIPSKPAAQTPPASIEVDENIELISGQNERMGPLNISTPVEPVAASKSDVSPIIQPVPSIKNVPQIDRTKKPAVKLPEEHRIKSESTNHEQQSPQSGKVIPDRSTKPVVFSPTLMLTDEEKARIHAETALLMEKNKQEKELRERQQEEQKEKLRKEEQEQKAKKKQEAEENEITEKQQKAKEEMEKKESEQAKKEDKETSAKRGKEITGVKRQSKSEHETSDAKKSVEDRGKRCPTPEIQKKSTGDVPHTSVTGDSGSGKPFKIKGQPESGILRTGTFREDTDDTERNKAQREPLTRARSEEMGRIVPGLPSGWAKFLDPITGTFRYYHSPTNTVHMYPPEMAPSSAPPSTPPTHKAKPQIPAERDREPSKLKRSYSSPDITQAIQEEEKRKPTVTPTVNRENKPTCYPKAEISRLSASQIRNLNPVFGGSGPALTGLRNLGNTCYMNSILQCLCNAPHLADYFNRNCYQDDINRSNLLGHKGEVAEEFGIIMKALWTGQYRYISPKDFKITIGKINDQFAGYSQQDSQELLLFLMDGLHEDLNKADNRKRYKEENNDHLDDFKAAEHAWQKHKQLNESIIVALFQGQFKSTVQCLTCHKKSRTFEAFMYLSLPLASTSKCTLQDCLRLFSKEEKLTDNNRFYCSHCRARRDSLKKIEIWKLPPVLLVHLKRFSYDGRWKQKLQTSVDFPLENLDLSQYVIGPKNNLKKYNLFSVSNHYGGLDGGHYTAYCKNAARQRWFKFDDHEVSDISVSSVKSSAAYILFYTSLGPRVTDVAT
Method in brief: as §1

Measured: log2 ratio of Biotin-Ahx-Ub-VS probe labelling

Sequence of USP54 (Q70EL1 whole entry): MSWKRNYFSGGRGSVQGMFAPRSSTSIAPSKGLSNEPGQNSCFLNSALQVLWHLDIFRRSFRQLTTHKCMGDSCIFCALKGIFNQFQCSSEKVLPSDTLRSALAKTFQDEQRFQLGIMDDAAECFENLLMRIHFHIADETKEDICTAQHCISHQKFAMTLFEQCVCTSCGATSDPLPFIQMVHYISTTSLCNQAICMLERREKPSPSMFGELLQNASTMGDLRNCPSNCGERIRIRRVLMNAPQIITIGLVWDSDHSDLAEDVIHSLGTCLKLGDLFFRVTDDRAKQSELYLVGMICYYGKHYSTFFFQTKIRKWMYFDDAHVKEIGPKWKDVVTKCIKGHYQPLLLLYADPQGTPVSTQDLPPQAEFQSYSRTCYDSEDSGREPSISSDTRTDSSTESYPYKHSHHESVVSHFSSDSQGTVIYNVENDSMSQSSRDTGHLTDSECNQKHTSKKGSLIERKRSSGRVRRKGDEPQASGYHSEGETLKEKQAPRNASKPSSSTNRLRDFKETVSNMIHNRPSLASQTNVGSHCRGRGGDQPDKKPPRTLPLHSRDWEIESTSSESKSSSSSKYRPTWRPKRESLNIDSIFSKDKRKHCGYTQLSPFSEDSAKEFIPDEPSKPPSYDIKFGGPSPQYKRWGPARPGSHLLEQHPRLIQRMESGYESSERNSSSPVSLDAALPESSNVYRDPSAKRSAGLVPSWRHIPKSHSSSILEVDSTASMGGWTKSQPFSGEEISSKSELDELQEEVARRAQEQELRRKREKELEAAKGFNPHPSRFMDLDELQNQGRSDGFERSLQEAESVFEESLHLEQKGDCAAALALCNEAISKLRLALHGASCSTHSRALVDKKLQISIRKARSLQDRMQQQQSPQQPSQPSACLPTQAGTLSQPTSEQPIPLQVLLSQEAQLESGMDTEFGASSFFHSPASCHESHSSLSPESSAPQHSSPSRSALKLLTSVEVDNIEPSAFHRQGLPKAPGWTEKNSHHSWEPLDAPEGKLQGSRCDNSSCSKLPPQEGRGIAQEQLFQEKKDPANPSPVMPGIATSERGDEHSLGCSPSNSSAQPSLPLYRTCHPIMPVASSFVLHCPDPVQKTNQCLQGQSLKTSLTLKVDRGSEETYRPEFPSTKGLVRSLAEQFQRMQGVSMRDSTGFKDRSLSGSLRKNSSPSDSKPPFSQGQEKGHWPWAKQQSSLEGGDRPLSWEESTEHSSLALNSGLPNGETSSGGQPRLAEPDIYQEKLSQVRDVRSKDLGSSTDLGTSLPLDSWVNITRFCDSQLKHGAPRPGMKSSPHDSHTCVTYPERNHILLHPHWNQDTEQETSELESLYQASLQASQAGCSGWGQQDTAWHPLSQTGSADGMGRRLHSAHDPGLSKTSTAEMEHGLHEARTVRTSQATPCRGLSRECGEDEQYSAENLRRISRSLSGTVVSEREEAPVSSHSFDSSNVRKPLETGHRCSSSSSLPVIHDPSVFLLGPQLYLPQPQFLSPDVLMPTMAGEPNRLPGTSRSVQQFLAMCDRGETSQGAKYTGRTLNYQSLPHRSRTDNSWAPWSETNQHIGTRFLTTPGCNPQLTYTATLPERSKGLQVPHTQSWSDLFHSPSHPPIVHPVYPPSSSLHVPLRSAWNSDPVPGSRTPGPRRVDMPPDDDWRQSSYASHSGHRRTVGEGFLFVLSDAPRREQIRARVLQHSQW
Sequence of USP7 (Q93009 whole entry, looked up): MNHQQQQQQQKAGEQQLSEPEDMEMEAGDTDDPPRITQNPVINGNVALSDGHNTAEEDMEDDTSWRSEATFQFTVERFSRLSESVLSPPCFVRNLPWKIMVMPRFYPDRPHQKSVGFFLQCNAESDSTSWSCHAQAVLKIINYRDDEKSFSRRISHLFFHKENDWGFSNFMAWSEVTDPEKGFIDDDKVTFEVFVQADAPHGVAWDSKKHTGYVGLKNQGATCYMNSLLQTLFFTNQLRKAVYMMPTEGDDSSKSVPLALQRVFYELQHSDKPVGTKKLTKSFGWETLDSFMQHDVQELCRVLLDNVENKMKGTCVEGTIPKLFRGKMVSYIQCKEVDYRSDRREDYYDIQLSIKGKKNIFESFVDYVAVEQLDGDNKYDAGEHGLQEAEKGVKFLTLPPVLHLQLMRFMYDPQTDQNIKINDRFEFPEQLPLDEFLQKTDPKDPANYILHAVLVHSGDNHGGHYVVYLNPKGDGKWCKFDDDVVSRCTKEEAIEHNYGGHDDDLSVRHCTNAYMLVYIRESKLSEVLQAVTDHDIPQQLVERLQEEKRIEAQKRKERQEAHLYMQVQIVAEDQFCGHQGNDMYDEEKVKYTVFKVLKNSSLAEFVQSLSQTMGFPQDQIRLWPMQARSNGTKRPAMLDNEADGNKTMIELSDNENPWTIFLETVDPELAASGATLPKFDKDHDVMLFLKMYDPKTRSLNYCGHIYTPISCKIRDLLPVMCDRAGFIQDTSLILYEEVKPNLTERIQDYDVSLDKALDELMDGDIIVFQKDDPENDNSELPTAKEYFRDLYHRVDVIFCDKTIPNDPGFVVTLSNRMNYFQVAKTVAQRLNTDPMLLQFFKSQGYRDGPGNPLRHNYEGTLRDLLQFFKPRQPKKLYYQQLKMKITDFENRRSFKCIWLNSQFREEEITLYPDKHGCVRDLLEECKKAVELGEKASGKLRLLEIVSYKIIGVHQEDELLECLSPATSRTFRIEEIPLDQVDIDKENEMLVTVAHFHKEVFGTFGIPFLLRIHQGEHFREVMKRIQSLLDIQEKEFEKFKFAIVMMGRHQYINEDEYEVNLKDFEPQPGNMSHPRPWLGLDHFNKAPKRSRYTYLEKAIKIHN
Sequence of USP46 (P62068 whole entry): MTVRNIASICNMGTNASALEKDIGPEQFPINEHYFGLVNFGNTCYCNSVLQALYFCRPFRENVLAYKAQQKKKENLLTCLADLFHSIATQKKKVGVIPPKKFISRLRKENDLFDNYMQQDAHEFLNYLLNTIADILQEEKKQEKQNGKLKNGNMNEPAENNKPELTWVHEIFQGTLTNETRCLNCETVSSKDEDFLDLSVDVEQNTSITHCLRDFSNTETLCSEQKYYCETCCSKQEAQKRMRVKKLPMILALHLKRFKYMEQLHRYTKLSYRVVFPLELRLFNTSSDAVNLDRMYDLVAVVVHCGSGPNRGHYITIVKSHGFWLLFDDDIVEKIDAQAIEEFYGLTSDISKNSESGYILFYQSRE

CCc1c[nH]c(CNC(=O)CCl)n1.Cl
inactive: USP42 0.203 | USP46 -0.136 | USP47 -0.108 | USP48 -0.267 | USP5 -0.335 | USP54 0.304 | USP7 -0.288 | USP8 -0.335
